Assay results published in the supplement of paper PMC13380429.

System: Vero E6 infected with SARS-CoV-2
Experiment: inhibition of SARS-CoV-2 cytopathic effect; higher = more antiviral protection, active = above 15
Details: 48 h

Measured: inhibition of SARS-CoV-2 cytopathic effect

O=C(Nc1ccc(-c2ccncc2)cc1)N[C@H](CO)c1ccccc1
inactive: 1 nM -3.49% | 8.33 nM 2.37% | 100 nM -1.14% | 833.33 nM -0.94% | 10000 nM -7.89%

COc1ccc(CN(CCN(C)C)c2ccccn2)cc1 [mepyramine]
inactive: 1 nM -3.35% | 8.33 nM -2.48% | 100 nM -1.11% | 833.33 nM 2.27% | 10000 nM 1.04%

N#C/C(=C\c1ccc(O)c(O)c1)C(N)=O [tyrphostin-AG-99]
inactive: 1 nM 3.54% | 8.33 nM 0.59% | 100 nM -0.43% | 833.33 nM 3.25% | 10000 nM 0.46%

OC[C@H]1O[C@H]([S-])[C@H](O)[C@@H](O)[C@@H]1O.[Au+] [aurothioglucose]
inactive: 1 nM 0.67% | 8.33 nM -0.7% | 100 nM -0.3% | 833.33 nM 0.93% | 10000 nM 0.69%

COc1cc(C)nc(-n2nc(C)cc2OC)n1 [epirizole]
inactive: 1 nM 1.56% | 8.33 nM 3.82% | 100 nM -0.67% | 833.33 nM 0.65% | 10000 nM -2.64%

O=C(O)C1CSCN1 (stereo not given) [timonacic]
inactive: 1 nM -2.35% | 8.33 nM -1.08% | 100 nM 3.52% | 833.33 nM 10.6% | 10000 nM 4.51%

CC(C)CCNc1ncccc1C(=O)N1CCN(Cc2ccccc2)CC1
inactive: 1 nM 0.16% | 8.33 nM 0.21% | 100 nM 1.38% | 833.33 nM 0.33% | 10000 nM -0.35%

CN1CCN(C(c2ccccc2)c2ccccc2)CC1 [cyclizine]
inactive: 1 nM -1.86% | 8.33 nM -1.86% | 100 nM -1.97% | 833.33 nM -0.45% | 10000 nM 0.42%

CCCCC(=O)O[C@]1(C(=O)CO)CC[C@H]2[C@@H]3CCC4=CC(=O)CC[C@]4(C)[C@H]3[C@@H](O)C[C@@]21C [hydrocortisone-valerate]
inactive: 1 nM -0.15% | 8.33 nM 3.88% | 100 nM 4.88% | 833.33 nM 4.12% | 10000 nM -1.55%

CC(C)(O)C(=O)Nc1ccc([N+](=O)[O-])c(C(F)(F)F)c1 [2-hydroxyflutamide]
inactive: 1 nM 0.48% | 8.33 nM 0.38% | 100 nM -0.65% | 833.33 nM -2.57% | 10000 nM -4.93%

O=C(O[C@@H]1Cc2c(O)cc(O)cc2O[C@@H]1c1cc(O)c(O)c(O)c1)c1cc(O)c(O)c(O)c1 [epigallocatechin-gallate-(-)]
inactive: 1 nM -3.81% | 8.33 nM 2.17% | 100 nM 0.79% | 833.33 nM 1.05% | 10000 nM 0.98%

O=C(O)CCCN1CCC(O[C@@H](c2ccc(Cl)cc2)c2ccccn2)CC1 [bepotastine]
inactive: 1 nM -0.92% | 8.33 nM 2.31% | 100 nM 0.31% | 833.33 nM 2.01% | 10000 nM -0.07%

COc1nccc(-c2c(-c3ccc(F)cc3)ncn2C2CCNCC2)n1
inactive: 1 nM -7.74% | 8.33 nM 0.83% | 100 nM -2.49% | 833.33 nM -2.73% | 10000 nM 7.05%

CC(C)(Oc1ccc(C2CC2(Cl)Cl)cc1)C(=O)O (stereo not given) [ciprofibrate]
inactive: 1 nM -2% | 8.33 nM 1.09% | 100 nM -0.52% | 833.33 nM -2.34% | 10000 nM -4.5%

Cn1cc(C(=O)c2cccc3ccccc23)cc1C(=O)O [napirimus]
inactive: 1 nM -0.4% | 8.33 nM -1.83% | 100 nM 0.36% | 833.33 nM -1.9% | 10000 nM 1.11%

COC(=O)N[C@H](C(=O)N1CCC[C@H]1c1ncc(-c2ccc(-c3ccc(-c4cnc([C@@H]5CCCN5C(=O)[C@@H](NC(=O)OC)C(C)C)[nH]4)cc3)cc2)[nH]1)C(C)C [daclatasvir]
inactive: 1 nM -1.73% | 8.33 nM 0.14% | 100 nM -0.71% | 833.33 nM -2.47% | 10000 nM -0.59%

O=C(O)c1cn(C2CC2)c2cc(N3CCNCC3)c(F)cc2c1=O [ciprofloxacin]
inactive: 1 nM -2.01% | 8.33 nM -1.59% | 100 nM 0.61% | 833.33 nM -0.98% | 10000 nM -2.99%

CCN(CCNC(=O)Nc1ccccc1Br)c1cccc(C)c1
inactive: 1 nM -0.09% | 8.33 nM 2.65% | 100 nM -0.41% | 833.33 nM -0.7% | 10000 nM 0.98%

O=C(Nc1cccnn1)N1CCC(=Cc2cccc(Oc3ccc(C(F)(F)F)cn3)c2)CC1
inactive: 1 nM 0.89% | 8.33 nM 1.24% | 100 nM -0.76% | 833.33 nM -0.98% | 10000 nM -3.19%

CCc1c2c(nc3ccc(O)cc13)-c1cc3c(c(=O)n1C2)COC(=O)[C@]3(O)CC
inactive: 1 nM 1.57% | 8.33 nM 0.05% | 100 nM -1.96% | 833.33 nM -6.66% | 10000 nM -16.9%

NNC(=O)c1ccncc1 [isoniazid]
inactive: 1 nM -3.24% | 8.33 nM 0.31% | 100 nM 0.58% | 833.33 nM 3.21% | 10000 nM -1.15%

CN[C@@H]1[C@H](O)[C@H](NC)[C@H]2O[C@@]3(O)C(=O)C[C@@H](C)O[C@H]3O[C@@H]2[C@H]1O [spectinomycin]
inactive: 1 nM 1.83% | 8.33 nM 2% | 100 nM 1.36% | 833.33 nM 4.54% | 10000 nM 3.59%

CCC(=O)[C@@]1(C)[C@H](C)C[C@H]2[C@@H]3CCC4=CC(=O)C=C[C@]4(C)[C@H]3[C@@H](O)C[C@@]21C [rimexolone]
inactive: 1 nM -1.78% | 8.33 nM -0.66% | 100 nM -2.92% | 833.33 nM 0.22% | 10000 nM -2.54%

CC(Oc1c(Cl)cccc1Cl)C1=NCCN1 (stereo not given) [lofexidine]
inactive: 1 nM 3.3% | 8.33 nM 3.14% | 100 nM 5.17% | 833.33 nM 7.76% | 10000 nM 1.15%

COc1ccc(C(=O)NCc2ccc(OCCN(C)C)cc2)cc1OC [itopride]
inactive: 1 nM 0.25% | 8.33 nM -0.19% | 100 nM 1.77% | 833.33 nM -0.42% | 10000 nM 0.72%

NC(=O)c1nc(F)cnc1O [Favipiravir]
inactive: 1 nM -0.26% | 8.33 nM 1.4% | 100 nM -0.55% | 833.33 nM 1.38% | 10000 nM -0.22%

Cc1[nH]c(/C=C2\C(=O)Nc3ccc(F)cc32)c(C)c1C(=O)NCCN1CCCC1 [toceranib]
inactive: 1 nM -2.12% | 8.33 nM -2.33% | 100 nM -1.03% | 833.33 nM -1.29% | 10000 nM -7.87%

Cc1ccc(C(=O)Nc2ccc(Oc3cc4cnn(C)c4cc3-c3cn[nH]c3)c(F)c2)c(=O)n1-c1ccc(F)cc1
inactive: 1 nM -0.46% | 8.33 nM 1.35% | 100 nM -1.01% | 833.33 nM -1.13% | 10000 nM -2.06%

CCCC[C@@]1(C2CCCC2)Cc2cc(OCCCC(=O)O)c(Cl)c(Cl)c2C1=O
inactive: 1 nM 2.56% | 8.33 nM 0.21% | 100 nM 0.81% | 833.33 nM 2.21% | 10000 nM 2.61%

COc1cc2c(cc1C(F)(F)F)N(C(=O)Nc1cc(F)cc(-c3cccnc3)c1)CC2
inactive: 1 nM 1.91% | 8.33 nM 2.35% | 100 nM 0.87% | 833.33 nM 2.32% | 10000 nM 2.45%

Fc1cc(F)c2c(c1)[C@H]1C=CC[C@H]1C(c1cccnc1)N2 (stereo not given in full) [Golgicide A]
inactive: 1 nM -0.89% | 8.33 nM 0.7% | 100 nM -0.27% | 833.33 nM -0.71% | 10000 nM -3.16%

CN1c2ccccc2C(=O)N2CCc3c([nH]c4ccccc34)C21 (stereo in doubt) [evodiamine]
inactive: 1 nM 0.51% | 8.33 nM 2.11% | 100 nM 2.14% | 833.33 nM 4.34% | 10000 nM 2.33%

CCN(CC)S(=O)(=O)c1ccc(C(=O)O)cc1 [etebenecid]
inactive: 1 nM -3.2% | 8.33 nM 1.54% | 100 nM 0.48% | 833.33 nM 1.89% | 10000 nM 2.73%

CC1(C)CC(=O)c2c(C(F)(F)F)nn(-c3ccc(C(N)=O)c(N[C@H]4CC[C@H](O)CC4)c3)c2C1
inactive: 1 nM 1.9% | 8.33 nM 1.97% | 100 nM -3.3% | 833.33 nM -1.33% | 10000 nM -0.66%

CCCc1c2oc(C(=O)O)cc(=O)c2cc2c(=O)cc(C(=O)O)n(CC)c12 [nedocromil]
inactive: 1 nM 2.42% | 8.33 nM 1.24% | 100 nM 0.71% | 833.33 nM 1.06% | 10000 nM 0.79%
